Reference: PubChem BioAssay (Tox21)
Records with an inconclusive call do not appear. A call without a number means that no potency is given here. A number with no mark means an inactive call. Calls of active or inactive are those of the source. Calls follow the shape of the full dose curve.

assay: qHTS assay to identify small molecule agonists of the hypoxia (HIF-1) signaling pathway - cell viability counter screen (AID 1224844); conditions: HRE-bla ME-180 viability, CellTiter-Glo luminescence, 17 h; series mostly up to 76.8 µM; also: nearly all actives have a fitted effect of over 50% in size
Description: National Center for Advancing Translational Sciences [NCATS]
NIH Chemical Genomics Center [NCGC]
U.S. Environmental Protection Agency [EPA]
National Institutes of Environmental Health Sciences [NIEHS]
National Toxicology Program [NTP]
U.S. Food and Drug Administration [FDA]
Hypoxia-inducible factor-1 (HIF-1) is the major hypoxia-regulated transcription factor that controls cellular responses to low oxygen concentration. HIF-1 is composed of two subunits: hypoxia responsive HIF-1-alpha and constitutively expressed HIF-1-beta, which is also known as aryl hydrocarbon receptor nuclear translocator. During hypoxic conditions, HIF-1-alpha heterodimerizes with HIF-1-beta and translocates into the nucleus where the HIF-1 complex binds to the hypoxia-response element (HRE) and activates expression of target genes such as VEGF (vascular endothelial growth factor). The HIF-1 pathway is essential to normal growth and development, and is involved in the pathophysiology of cancer, inflammation, and ischemia.
Using a beta-lactamase reporter-gene under control of the hypoxia response element, a cell-based assay [CellSensor(TM) HRE-bla ME-180 from Life Technologies, Carlsbad, CA] was used to measure hypoxia-induced signaling. Tox21 10K library compounds were measured for their ability to induce the reporter gene activity. The cytotoxicity of the Tox21 compound library against HRE-bla ME-180 cell line was tested in parallel by measuring cell viability using CellTiter-Glo assay (Promega, Madison, WI) in the same assay wells.
Tox21 Assay Protocol Summary:
HRE-bla ME-180 cells were dispensed at 2,000 cells per well in 6 uL of assay medium containing 0.5% dialyzed FBS into black wall/clear-bottom 1536-well plates using a Multidrop Combi (Thermo Scientific, Waltham, MA) dispenser. After the assay plates were incubated at 37C and 5% CO2 for 5 hrs, 23 nL of compounds dissolved in DMSO, positive controls or DMSO only was transferred to each well of the assay plate using a Pintool station (Kalypsys, San Diego, CA). The assay plates were incubated at 37C and 5% CO2 for 17 hrs. One uL of LiveBLAzerTM B/G FRET substrate (CCF4-AM) (Life Technologies) was added to each well using a Flying Reagent Dispenser (FRD, Aurora Discovery, San Diego, CA). After 2 hr incubation at room temperature, fluorescence intensity (405 nm excitation, 460 nm and 530 nm emissions) was measured using an Envision plate reader (PerkinElmer, Shelton, CT). For cytotoxicity, 4 ul/well of CellTiter-Glo reagent was added into the assay plates using an FRD. After 30 min incubation at room temperature, the luminescence intensity was measured using a ViewLux plate reader (PerkinElmer).

Compound	Potency	activity change, negative = cytotoxicity
COC(C(=O)O)c1ccccc1 (stereo not given)	inactive	–
C=C(C)[C@@H]1CCC2=CC(=O)C[C@@H](C)[C@]2(C)C1	inactive	–
CCCCCCCCN(C)CCCCCCCC	inactive	–
C(=C(c1ccccc1)c1ccccc1)c1ccccc1	inactive	–
CC(C)(O)c1ccccc1	inactive	–
C=C[Si](OC)(OC)OC	inactive	–
Nc1nc(F)nc2c1ncn2[C@@H]1O[C@H](CO)[C@@H](O)[C@@H]1O	inactive	–
C[C@H](O)C(=O)Nc1c(I)c(C(=O)NC(CO)CO)c(I)c(C(=O)NC(CO)CO)c1I	inactive	–
CCC(=O)c1cccc(Cl)c1	inactive	–
CCCCOCC(C)OCC(C)O (stereo not given)	inactive	–
Nc1ncnc2c1ncn2Cc1c(F)cccc1Cl	inactive	–
NC(N)=NS(=O)(=O)c1ccc(N)cc1	inactive	–
NC1CCN(c2cccc(Cl)n2)CC1	inactive	–
CCn1cc(C(=O)O)c(=O)c2cc(F)c(N3CCN(C)CC3)cc21	–	-1.72% [at 15.8 µM]
CCCCCCCCCCCCCCCCCC(=O)OCCCCCCCCCCCCCC(C)C	inactive	–
CCN1CCN(c2cc3c(cc2F)c(=O)c(C(=O)O)cn3C2CC2)CC1	inactive	–
CCOC(=O)[C@H](CCc1ccccc1)N[C@@H](C)C(=O)N1CCC[C@H]1C(=O)O	inactive	–
COC(=O)CCCC(=O)O	inactive	–
CO[Si](CCCNCCC[Si](OC)(OC)OC)(OC)OC	inactive	–
NC(=O)c1c(Cl)cccc1Cl	inactive	–

Compound	Potency	activity change, negative = cytotoxicity
CCCCCCCCCCCCCCCCCCOCC(O)CO (stereo not given)	inactive	–
CC(C)=CCC/C(C)=C/C(=O)O	inactive	–
CCOC(=O)Nc1ccc2c(c1)N(C(=O)CCN1CCOCC1)c1ccccc1S2	inactive	–
C#CC(O)CCCCC (stereo not given)	inactive	–
CC(C)CCOC(=O)CC(C)C	inactive	–
O=S(=O)(c1cccc2cnccc12)N1CCCNCC1	inactive	–
OCCN1C[C@H](O)[C@@H](O)[C@H](O)[C@H]1CO	inactive	–
[O-][N+](=Nc1ccccc1)c1ccccc1	inactive	–
CCCCC=O	inactive	–
C1=C\CC/C=C\CC/C=C\CC/1	inactive	–
COC(=O)C1=C(C)NC(C)=C(C(=O)OCC(C)=O)C1c1ccccc1[N+](=O)[O-] (stereo not given)	inactive	–
Cc1c(F)cc2c(=O)c(C(=O)O)cn3c2c1CCC3C (stereo not given)	inactive	–
CC(C)(C)C(=O)/C=C/c1ccc(Cl)cc1	inactive	–
O=[N+]([O-])c1ccc(CCO)cc1	inactive	–
NCC[C@H](O)C(=O)N[C@@H]1C[C@H](N)[C@@H](O[C@H]2O[C@H](CN)[C@@H](O)[C@H](O)[C@H]2O)[C@H](O)[C@H]1O[C@H]1O[C@H](CO)[C@@H](O)[C@H](N)[C@H]1O	–	3.37% [at 0.29 µM]
C=C(C)C(=O)NCCC[N+](C)(C)C	inactive	–
C=C(C)[C@H]1CC=C(C)CC1	inactive	–
O=c1[nH]c2ccccc2c(=O)n1CCCl	inactive	–
CCCCCCCCCCCl	inactive	–
OC1OC[C@@H](O)[C@H](O)[C@H]1O (stereo not given in full)	inactive	–
